Measurements: article PMC7819943, “Rice protein-binding microarrays: a tool to detect cis-acting elements near promoter regions in rice”
Over roughly 39,000 sequences, “fluorescence intensity (a.u.)” has its median near 4,300; the highest 2% begin near 39,000. The sample as a whole holds a higher share of the highest values than the screen did.

Target: T1, OsSMF1 (Oryza sativa, UniProt Q6ZLB0 1-436)
T1 sequence: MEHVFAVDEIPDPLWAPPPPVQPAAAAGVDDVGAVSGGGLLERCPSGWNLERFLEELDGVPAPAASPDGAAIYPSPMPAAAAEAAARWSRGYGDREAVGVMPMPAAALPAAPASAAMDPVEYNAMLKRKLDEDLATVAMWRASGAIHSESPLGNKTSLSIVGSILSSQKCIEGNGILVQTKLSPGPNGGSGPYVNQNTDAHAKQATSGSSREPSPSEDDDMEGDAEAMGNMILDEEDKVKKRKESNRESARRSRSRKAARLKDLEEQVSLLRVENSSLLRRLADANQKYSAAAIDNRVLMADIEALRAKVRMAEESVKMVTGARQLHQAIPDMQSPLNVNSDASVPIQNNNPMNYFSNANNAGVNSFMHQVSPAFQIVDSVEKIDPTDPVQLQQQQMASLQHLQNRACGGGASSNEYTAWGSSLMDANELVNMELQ
Test: protein-binding microarray (RPBM); PBS, 2% BSA, 51.3 ng/ul salmon testes DNA, 50 uM zinc acetate, 200 nM TF, 25 C, 1 h; high values mean tight binding
Settings: protein: recombinant; tags: N-terminal polyhistidine and DsRed monomer fusion (pET32a); chain copies: 2; label: CyDye5-dUTP incorporated in the synthesized complementary strand; 3' TTTTT single-stranded linker to array surface; dsDNA, one strand shown
In short: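 An Axon 4000B scanner gave the binding signal as per-feature fluorescence intensity in arbitrary units. This followed washing of a custom Agilent array that had been incubated for 1 h at 25 °C with 200 nM protein in PBS, 2% BSA, salmon testes DNA and 50 µM zinc acetate. The proteins were transcription factors fused at the N-terminus to polyhistidine and DsRed, expressed in E. coli BL21-CodonPlus and purified on Ni–NTA.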

Sequence | binding signal
CGCCAGCCACCTCCGGCGCCGTTCGCCAGCCACCACGCGCCGGAGTCACCTAGTGCAG | 37900 fluorescence intensity (a.u.)
CGGTCGACCCACCGTCTGCCACGTCAGCTTGCCGCCCACCCGGAGTCACCTAGTGCAG | 22800 fluorescence intensity (a.u.)
GTCAGTGTGGCCACGTCAGCATCCTCTCTTTTCCTCTCTTCGGAGTCACCTAGTGCAG | 40800 fluorescence intensity (a.u.)
AGTGAAGTCACAAGGAAGTGACGAGGATGAGGACGAGGAGCGGAGTCACCTAGTGCAG | 28700 fluorescence intensity (a.u.)
CGCGGTCGACCCACCGTCTGCCACGTCAGCTTGCTGCCCACGGAGTCACCTAGTGCAG | 25600 fluorescence intensity (a.u.)
TGGGTGAGAGTTTGAACCCGAACATATGACACATCTATGTCGGAGTCACCTAGTGCAG | 3270 fluorescence intensity (a.u.)
CTCGAGAGTTATTTATTATTTATATTTCCAAAGGTTTGACCGGAGTCACCTAGTGCAG | 25900 fluorescence intensity (a.u.)
CCCGTCGTTGTCCACCCCGTCCCATTCCACGACCGTCGTCCGGAGTCACCTAGTGCAG | 3390 fluorescence intensity (a.u.)
TTCAAATGCCACCTAAACGCCACGTCAACCCCATAGACTACGGAGTCACCTAGTGCAG | 15600 fluorescence intensity (a.u.)
GCATGCTCTTCTGATCTGTAATCTCAGGCTCTATTACTCTCGGAGTCACCTAGTGCAG | 3450 fluorescence intensity (a.u.)
GTCTGGAGAGCCAGAGGAGAGGAGTAGCGGACGCGGTGCCCGGAGTCACCTAGTGCAG | 26700 fluorescence intensity (a.u.)
CAGCTACAGGACGGCAGTACCCAGTACACGCACGCGTACCCGGAGTCACCTAGTGCAG | 3640 fluorescence intensity (a.u.)
ATCGTGTGACGACGTCTCGTCTCGTCTCCCTCTCCCGACCCGGAGTCACCTAGTGCAG | 3260 fluorescence intensity (a.u.)
GCATGTTTTGAGTTTGAAAGTTTTAAATTTTGAGTTGAAACGGAGTCACCTAGTGCAG | 50200 fluorescence intensity (a.u.)
ACCAGGTGGCTACAGCTGGCTAAATACCCAGTCACTACCACGGAGTCACCTAGTGCAG | 3680 fluorescence intensity (a.u.)
CTCCCGCCGTGGCACGCGCGACGTGCCGCGTGCGCACAGGCGGAGTCACCTAGTGCAG | 46800 fluorescence intensity (a.u.)
CTTCTCTTATTGTTTGTGTCATTTTCATTTATGTCCTTGTCGGAGTCACCTAGTGCAG | 3940 fluorescence intensity (a.u.)
GGGGAGCTTTGCCCCTGCGCACACTTGTCACGCTCACGCACGGAGTCACCTAGTGCAG | 3220 fluorescence intensity (a.u.)
CAAATCAAATTACCACATAAGCACCACGTCAATGCCACGTCGGAGTCACCTAGTGCAG | 22200 fluorescence intensity (a.u.)
TTGTTAATTACCGCGATTGATGTCGAGCTTGCATTTTGATCGGAGTCACCTAGTGCAG | 3540 fluorescence intensity (a.u.)
CCCATAACTGAATTGTTAATTTTGTCACGCGAGCAACGCACGGAGTCACCTAGTGCAG | 19300 fluorescence intensity (a.u.)
GATCTGTCACTGTATGGAATGATGCAAAGCTGCTGCTGATCGGAGTCACCTAGTGCAG | 32000 fluorescence intensity (a.u.)
AACCTGCTGTCCACTACAACGTCACATTTCAACAAATCCACGGAGTCACCTAGTGCAG | 34200 fluorescence intensity (a.u.)
CATCCGTCGCTTCGCTTTCGTTCGAACGCGTTGGACCCAGCGGAGTCACCTAGTGCAG | 3160 fluorescence intensity (a.u.)
ACCTCCCCGACGGCGTCCGCGTGCCGCGCTCCACGCGCACCGGAGTCACCTAGTGCAG | 3460 fluorescence intensity (a.u.)
